Source: PubChem BioAssay (NCATS)
Records with an inconclusive call do not appear. A number with no mark means an inactive call. Active and inactive are the calls of the source. Calls come from the whole dose curve; as a rule, active = well fitted curve in the direction sought with a large enough effect; inconclusive = small, poorly fitted or top-dose-only effect, or another doubt; inactive = no such curve, though single readings can be large; an effect the other way counts as inactive or inconclusive.

Experiments:
[1] = Quantitative High-Throughput drug screen in 47 multiple myeloma cell lines against the NCATS MIPE library collection: FR4_PLB cell viability assay (AID 1918924; note: nearly all actives have a fitted effect of over 35% in size)
Method in brief: (§1)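 Viability readout: CellTiter-Glo luminescence following 5 min room-temperature incubation with reagent. Prior exposure: 48 h, 37C, humidified 5% CO2, 500 cells per well.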

[2] = Quantitative High-Throughput drug screen in 47 multiple myeloma cell lines against the NCATS MIPE library collection: Delta47_JCRB cell viability assay (AID 1918925; note: nearly all actives have a fitted effect of over 45% in size;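 for viability (% of DMSO): 0% = media-only wells and 100% = DMSO-only wells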)
Method in brief: (§2)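 Primary qHTS used for cherry-picking: cells at 500/well, library compounds for 48 h (37C, 5% CO2), luminescent ATP assay.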

[3] = Quantitative High-Throughput drug screen in 47 multiple myeloma cell lines against the NCATS MIPE library collection: EJM_DSMZ cell viability assay (AID 1918926; note: nearly all actives have a fitted effect of over 30% in size)
Method in brief: as §2

[4] = Quantitative High-Throughput drug screen in 47 multiple myeloma cell lines against the NCATS MIPE library collection: Karpas620_DSMZ cell viability assay (AID 1918959); note: nearly all actives have a fitted effect of over 30% in size;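 for viability (% of DMSO): 100% = DMSO-only wells and 0% = cell-free media-only wells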
Method in brief: as §1

[5] = Quantitative High-Throughput drug screen in 47 multiple myeloma cell lines against the NCATS MIPE library collection: KHM11_PLB cell viability assay (AID 1918962); note: nearly all actives have a fitted effect of over 35% in size
Method in brief: as §1

[6] = Quantitative High-Throughput drug screen in 47 multiple myeloma cell lines against the NCATS MIPE library collection: AMO1_DSMZ cell viability assay (AID 1918927; note: nearly all actives have a fitted effect of over 30% in size)
Method in brief: as §2

[7] = Quantitative High-Throughput drug screen in 47 multiple myeloma cell lines against the NCATS MIPE library collection: ARD_JJKsccE7 cell viability assay (AID 1918929;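 for viability: 100% = DMSO-only wells and 0% = media-only wells without cells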)
Method in brief: as §2

[8] = Quantitative High-Throughput drug screen in 47 multiple myeloma cell lines against the NCATS MIPE library collection: KMM1_JCRB cell viability assay (AID 1918960); note: nearly all actives have a fitted effect of over 30% in size;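 for viability (% of DMSO): 100% = DMSO-treated cells and 0% = medium-only wells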
Method in brief: (§3)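 Here, 48 h treatment with MIPE 4.0 agents at 37 °C preceded an ATP luminescence read. Plating density was 500 cells per well.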

[9] = Quantitative High-Throughput drug screen in 47 multiple myeloma cell lines against the NCATS MIPE library collection: JIM3_ECACC cell viability assay (AID 1918963; note: nearly all actives have a fitted effect of over 35% in size)
Method in brief: as §1

[10] = Quantitative High-Throughput drug screen in 47 multiple myeloma cell lines against the NCATS MIPE library collection: JIM1_ECACC cell viability assay (AID 1918964)
Method in brief: as §2

[11] = Quantitative High-Throughput drug screen in 47 multiple myeloma cell lines against the NCATS MIPE library collection: ARP1_JJKsccF8 cell viability assay (AID 1918928; note: nearly all actives have a fitted effect of over 40% in size;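 for viability: 100% = DMSO only wells and 0% = medium only wells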)
Method in brief: as §3

[12] = Quantitative High-Throughput drug screen in 47 multiple myeloma cell lines against the NCATS MIPE library collection: Karpas417_ECACC cell viability assay (AID 1918961); details: Karpas417 myeloma viability, CellTiter-Glo ATP luminescence, 48 h; viability (% of DMSO): at 45.8 µM (top of the series);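 for viability (% of DMSO): 100% = DMSO only wells and 0% = media only wells without cells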
Method in brief: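 Approved and investigational drugs from MIPE 4.0 were added by pin tool to 500 cells per well. After 48 hours at 37C, ATP-based CellTiter-Glo luminescence indicated remaining viability.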
Potency is the fitted concentration of half-maximal effect.

SMILES	Potency [1]	Potency [2]	Potency [3]	Potency [4]	Potency [5]	Potency [6]	Potency [7]	Potency [8]	Potency [9]	Potency [10]	Potency [11]	Potency [12]	viability (% of DMSO) [12]
O=C(O)[C@H](CC(=O)N1C[C@@H]2CCCC[C@H]2C1)Cc1ccccc1	inactive	inactive	inactive	inactive	inactive	–	–	–	–	–	–	–	–
CC(=O)N1CCN(c2ccc(OCc3nn(C)c(C)c3-c3cccc4c(CCCOc5cccc6ccccc56)c(C(=O)O)n(Cc5cccnc5)c34)cc2)CC1	10500 nM (active)	332 nM (active)	105 nM (active)	1870 nM (active)	2350 nM (active)	52.6 nM (active)	118 nM (active)	1180 nM (active)	3320 nM (active)	469 nM (active)	–	–	–
O=c1[nH]c(=O)n([C@H]2C[C@@H](O)[C@@H](CO)O2)cc1F	13200 nM (active)	18700 nM (active)	–	–	–	1660 nM (active)	23500 nM (active)	1660 nM (active)	–	18700 nM (active)	5260 nM (active)	–	–
C[C@H]1C[C@H]2[C@@H]3CCC4=CC(=O)C=C[C@]4(C)[C@@H]3C(=O)C[C@]2(C)[C@@]1(O)C(=O)CO	inactive	inactive	inactive	inactive	inactive	inactive	inactive	inactive	inactive	–	–	inactive	–
CO[C@@H]1[C@@H](O)[C@H](O)[C@@H](n2c3c(Cl)cccc3c3c4c(c5c6cccc(Cl)c6[nH]c5c32)C(=O)NC4=O)O[C@@H]1CO	3320 nM (active)	590 nM (active)	2640 nM (active)	1480 nM (active)	1180 nM (active)	166 nM (active)	5260 nM (active)	264 nM (active)	1480 nM (active)	526 nM (active)	–	1320 nM (active)	–
C=CC(=O)Nc1cccc(Nc2nc(NC3CCC(N(C)C)CC3)nc3c2ncn3C(C)C)c1 (configuration not stated)	235 nM (active)	235 nM (active)	8.3 nM (active)	–	372 nM (active)	–	10.5 nM (active)	13.2 nM (active)	332 nM (active)	1 nM (active)	–	–	–
OCC(O)C(O)C(O)CO (configuration not stated)	inactive	inactive	inactive	inactive	inactive	–	inactive	–	–	–	–	–	–
COc1cc(N2CCC(C(N)=O)CC2)ccc1Nc1nc(N)c(Cl)c(Nc2ccccc2S(=O)(=O)C(C)C)n1	14800 nM (active)	83.3 nM (active)	105 nM (active)	–	–	5260 nM (active)	59 nM (active)	–	166 nM (active)	46.9 nM (active)	1320 nM (active)	–	–
C#C[C@]1(O)CC[C@@H]2[C@@H]3CCc4cc(O)ccc4[C@H]3CC[C@@]21C	16600 nM (active)	7430 nM (active)	6620 nM (active)	–	–	16600 nM (active)	18700 nM (active)	–	20900 nM (active)	–	–	8330 nM (active)	–
CNC(=O)c1cccc(-c2ccc3c(N4CCOC[C@H]4C)nc(N4CCOC[C@H]4C)nc3n2)c1	66.2 nM (active)	29.6 nM (active)	1660 nM (active)	–	–	83.3 nM (active)	1180 nM (active)	–	41.8 nM (active)	13.2 nM (active)	18.7 nM (active)	52.6 nM (active)	–
O=C(O)C=Cc1ccc(Cn2ccnc2)cc1	inactive	inactive	inactive	inactive	inactive	372 nM (active)	inactive	inactive	–	inactive	–	–	–
OCc1ccccc1O[C@@H]1O[C@H](CO)[C@H](O)[C@H](O)[C@H]1O	inactive	13200 nM (active)	10500 nM (active)	inactive	inactive	–	inactive	inactive	inactive	inactive	–	–	–
CC(=O)N[C@H]1[C@@H]([C@H](O)[C@H](O)CO)OC(C(=O)O)=C[C@@H]1N=C(N)N	inactive	inactive	inactive	inactive	inactive	inactive	–	–	–	–	–	–	–
N#CC(=C(N)Sc1ccc(N)cc1)c1ccccc1C(F)(F)F	inactive	5900 nM (active)	inactive	–	418 nM (active)	–	–	–	5900 nM (active)	–	14800 nM (active)	–	–
COC1=C2C[C@@H](C)C[C@H](OC)[C@@H](O)[C@@H](C)C=C(C)[C@H](OC(N)=O)[C@@H](OC)C=CC=C(C)C(=O)NC(=CC1=O)C2=O	332 nM (active)	132 nM (active)	372 nM (active)	–	132 nM (active)	–	–	–	209 nM (active)	7430 nM (active)	118 nM (active)	–	–
O=C(C[C@@H]1CC=CCCC(=O)O[C@H](c2ccccc2)CNC1=O)NCc1ccc(Cl)cc1	16600 nM (active)	10500 nM (active)	1.2 nM (active)	inactive	2640 nM (active)	–	–	inactive	–	–	–	–	118% (active)
O=C(C=CC#Cc1cccc(NS(=O)(=O)c2ccccc2)c1)NO	1180 nM (active)	1180 nM (active)	5900 nM (active)	1870 nM (active)	2350 nM (active)	–	1180 nM (active)	526 nM (active)	–	1320 nM (active)	372 nM (active)	–	–
C[C@]12CCC(=O)C=C1[C@@H]1CC1[C@H]1[C@H]3[C@@H]4C[C@H]4[C@@]4(CCC(=O)O4)[C@@]3(C)CC[C@H]12 (some centres not stated)	inactive	inactive	inactive	–	–	–	18700 nM (active)	20900 nM (active)	inactive	–	–	–	–
CC(C)N(CC[C@H](c1ccccc1)c1cc(CO)ccc1O)C(C)C	inactive	inactive	inactive	inactive	–	inactive	–	inactive	inactive	–	inactive	inactive	–
CC1(C)CC(O)CC(C)(C)N1[O]	inactive	inactive	inactive	inactive	–	inactive	–	inactive	inactive	inactive	inactive	–	–
CC(=O)NCC(=O)N1[C@H]2CC[C@H]1c1cc(Nc3ncc(C(F)(F)F)c(NC4CCC4)n3)ccc12	9350 nM (active)	662 nM (active)	7430 nM (active)	1320 nM (active)	526 nM (active)	235 nM (active)	1660 nM (active)	3720 nM (active)	1180 nM (active)	332 nM (active)	–	118 nM (active)	–
CS[C@H]1SC[C@@H]2C(=O)N(C)[C@H](C(C)C)C(=O)OC[C@H](NC(=O)c3cnc4ccccc4n3)C(=O)N[C@H](C)C(=O)N(C)[C@@H]1C(=O)N(C)[C@H](C(C)C)C(=O)OC[C@H](NC(=O)c1cnc3ccccc3n1)C(=O)N[C@H](C)C(=O)N2C	4.2 nM (active)	1 nM (active)	5.9 nM (active)	1 nM (active)	9.3 nM (active)	–	–	–	–	–	3.3 nM (active)	–	–
CC(=O)O[C@H]1C[C@@H]2CC[C@H]3[C@H]4C[C@H]([N+]5(C)CCCCC5)[C@@H](OC(C)=O)[C@@]4(C)CC[C@@H]3[C@@]2(C)C[C@H]1N1CCCCC1	inactive	–	inactive	–	–	inactive	inactive	inactive	inactive	–	inactive	inactive	–
Cc1cnn(C)c1C(=O)Nc1cc(Nc2ccc3c(C=Cc4ccccn4)n[nH]c3c2)ccc1F	20900 nM (active)	8330 nM (active)	–	20900 nM (active)	18700 nM (active)	9350 nM (active)	4180 nM (active)	1660 nM (active)	5260 nM (active)	10500 nM (active)	–	–	–
O=C1NC(=O)[C@@H](c2cn3c4c(cccc24)CCC3)[C@H]1c1c[nH]c2ccccc12	74.3 nM (active)	–	20900 nM (active)	74.3 nM (active)	–	46.9 nM (active)	66.2 nM (active)	105 nM (active)	118 nM (active)	46.9 nM (active)	–	–	–
CN(C)CC[C@H](c1ccc(Cl)cc1)c1ccccn1	inactive	inactive	–	inactive	inactive	–	–	inactive	inactive	–	inactive	–	–
COc1cc2c(Nc3ccc(Cl)c(Cl)c3F)ncnc2cc1OCC1C[C@@H]2CN(C)C[C@H]2C1	14800 nM (active)	–	2960 nM (active)	4180 nM (active)	5900 nM (active)	8330 nM (active)	13200 nM (active)	18700 nM (active)	4180 nM (active)	14800 nM (active)	8330 nM (active)	–	–
CC[C@H]1OC(=O)[C@H](C)[C@@H](O[C@H]2C[C@@](C)(OC)[C@@H](O)[C@H](C)O2)[C@H](C)[C@@H](O[C@@H]2O[C@@H](C)C[C@H](N(C)C)[C@@H]2O)[C@](C)(O)C[C@@H](C)C(=O)[C@H](C)[C@@H](O)[C@]1(C)O	inactive	–	inactive	inactive	inactive	inactive	inactive	inactive	inactive	inactive	inactive	–	–
